# In the library only some 12% were active in any assay of this set; here they are far more common.
# Sfp PPTase inh – inhibitors of Bacillus subtilis Sfp phosphopantetheinyl transferase | AID 1490 | Potency, µM, for inactives: largest response in the series, negative = inhibition, actives largely listed as inhibitors | Q9F4F7 | 3.5% of 310,000 active | Biochemical Sfp PPTase activity, qHTS;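 further: the enzyme is Sfp with the accession as filed and its product quenches rhodamine fluorescence; 0% = enzyme reaction without inhibitor and -100% = no enzyme wells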
#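 With Hepes-Na pH 7.6 buffer containing 10 mM MgCl2, Sfp (15 nM) modified BHQ-2-YbbR (12.5 uM) using rhodamine-CoA (5 uM). Two reads 30 minutes apart at 525/598 nm yielded each well's rate.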
# L3MBTL1 block – blocks human L3MBTL1; Q9Y468; AlphaScreen L3MBTL1–H3K9me1 peptide binding; Potency, µM (series often up to 57.1 µM), for the others: at the top dose activity, negative = inhibition, actives largely listed as inhibitors; 0.66% of 230,000 active; AID 485360; further: on the % scale 0 is the no-effect control and ±100 the full control effect; nearly all actives have a fitted effect of over 60% in size
#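 AlphaScreen proximity signal between nickel-chelate acceptor and streptavidin donor beads (final 10 ug/mL) reports binding of 50 nM L3MBTL1 to 75 nM biotin-H3 K9me1 peptide; complex incubated with compounds 30 min at room temperature; cefsulodin titration as control.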
# BAZ2B inh – BAZ2B (human) inhibition. AlphaScreen BAZ2B-H3K14Ac peptide displacement. 4.4% of 360,000 active. Q9UIF8. Potency, µM (doses to about 114 µM), without a hit: at the top dose activity change, negative = inhibition, hits mostly inhibitors; further: on the % scale 0 is the no-effect control and ±100 the full control effect; nearly all actives have a fitted effect of over 60% in size
#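 Multi-concentration screen (max 110 uM) measuring displacement of acetylated histone H3 peptide from BAZ2B by AlphaScreen, using 50 nM protein, 50 nM peptide and 10 ug/mL streptavidin donor plus Ni-chelate acceptor beads.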
# JMJD2A Tudor – inhibitors of human JMJD2A Tudor domain. O75164. AlphaScreen JMJD2A-Tudor / H3K4me3 peptide binding. Potency, µM (doses to about 114 µM), for the others: at the top dose activity change, negative = inhibition, hits mostly inhibitors. 4.4% of 390,000 active. AID 504339; further: on the % scale 0 is the no-effect control and ±100 the full control effect; nearly all actives have a fitted effect of over 50% in size
# HP1b binding inh – inhibitors of HP1-beta chromodomain binding to methylated histone tails. P83916. AlphaScreen HP1-beta / biotin-H3K9me3 peptide binding. Potency, µM (titrated, usually from 114 µM), for the others: at the top dose activity change, negative = inhibition, actives largely listed as inhibitors. 0.56% of 390,000 active; further: nearly all actives have a fitted effect of over 70% in size
#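 AlphaScreen: HP1-beta (50 nM) preformed 30 min with biotin-H3(1-18)K9me3 peptide (50 nM) in PBS pH 7.4, 0.01% Tween-20. Compound added for 30 min at RT, then streptavidin donor/nickel chelate acceptor beads (10 ug/mL) for 30 min.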
# G9a inh – G9a (human) methyltransferase inhibition | Q96KQ7 | G9a H3K9 monomethylation, AlphaScreen, 2 h | Potency, µM (top dose mostly 102 µM), for the others: at the top dose activity, negative = inhibition, hits mostly inhibitors | 8.8% of 350,000 active; further: on the % scale 0 is the no-effect control and ±100 the full control effect; nearly all actives have a fitted effect of over 75% in size
#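 Enzyme 20 nM + cpd, 15 min RT; add b-H3K9 pep 500 nM / SAM 20 uM; 2 h RT; anti-H3K9me1 Ab 0.5 ug/mL + SA donor / anti-rabbit acceptor beads 20 ug/mL each, 10 min; AlphaScreen read.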
# Active calls of the source: *; u = inconclusive; x = no result given; [ ] = another dose, or the depositor's remark. The call rests on the fitted dose curve; in most records, active means well fitted curve in the direction sought with a large enough effect; inconclusive means small, poorly fitted or top-dose-only effect, or another doubt; inactive means no such curve, though single readings can be large; an effect the other way counts as inactive or inconclusive. Potency means the concentration at half of the fitted maximal effect.
SMILES,Sfp PPTase inh,L3MBTL1 block,BAZ2B inh,JMJD2A Tudor,HP1b binding inh,G9a inh
CNc1ccccc1C(C)(C)c1cc(-c2cccc(Br)c2)no1,-5%,x,3%,-24%,28%,u
CC(C)CNC(=S)Nc1ccc(S(N)(=O)=O)cc1,-15%,2%,-4%,-12%,-17%,40µM*
N#CC1=C(N)SC(N)=C(C#N)C1CCC1CCCCC1,u,-6%,-10%,x,x,u
Cc1ccc2c(c1)c1c(n2CC(O)CN2CCOCC2)CCCC1 (stereo not drawn),-3%,u,-35%,x,x,u
Nc1ccc(S(=O)(=O)c2ccc(Cl)cc2)cc1,7%,x,9%,-11%,19%,7%[59 µM]
Cc1ccc(-n2c(=O)cc(N3CCN(C(=O)c4ccco4)CC3)[nH]c2=O)cc1,-22%,4%,8%,-16%,12%,45µM*
CSc1ccccc1C(=O)NC1CCSc2ccccc21 (stereo not drawn),7%,x,-9%,-26%,5%,40µM*
O=C(Cn1c(=O)ccc2cc(S(=O)(=O)N3CCCC3)ccc21)Nc1ccc(Cl)cc1,x,x,4%,-13%,12%[57 µM],10%[59 µM]
CC(=O)c1ccc(N2CCN(CC(=O)Nc3ccccc3C(=O)NC3CC3)CC2)c(F)c1,x,8%,9%,-11%,34%,22%[12.7 µM]
Cc1ccc(NC(=O)c2ccc(COc3ccccc3Cl)o2)cc1,x,x,-2%,-10%,9%,4%[59 µM]
C[C@H]1CN([C@@H](C)CO)C(=O)c2cc(NS(=O)(=O)c3ccc(Cl)cc3)ccc2O[C@@H]1CN(C)CC1CCCCC1,x,-5%,x,u,5%,x
COc1ccc(Br)cc1-c1nc(C)c(C(C)=O)n1O,0%,23%[11.4 µM],-30%,-18%,18%,10µM*
Cc1ccc(-c2nc(N=Nc3ccc(O)cc3)n[nH]2)cc1,5%,-15%,u,u,-28%,50µM*
O=P(O)(O)OC(CO)CO,-6%,x,x,x,x,x
COc1ccc(C(=O)Nc2cccc(OC(=O)c3ccco3)c2)cc1,8%,x,13%,-14%,-10%,50µM*
OC[C@H](O)[C@H](O)[C@@H](O)[C@@H](O)[C@@H]1SC(c2ccccc2)=NN1c1ccccc1,-4%,-25%,-28%,u,8%,11µM*
CC1CC(C)CN(CC(C)(C)NS(=O)(=O)c2ccccc2)C1 (stereo not drawn),-14%,-1%,50µM*,22µM*,u,8.9µM*
c1ccc(-c2nnc(-c3ccccc3)nn2)cc1,4%,x,u,u,-18%,u
CC(=O)NS(=O)(=O)c1ccc(NC(=S)NC(=O)c2ccco2)cc1,u,9%,5%,-18%,57%,x
CN1CC(=O)NC1=NC(=O)c1cc(F)c(F)cc1Cl,-21%,4%,u,-24%,17%,32µM*
CCc1cccc(NC(=O)Cn2nc3c4cc(F)ccc4n(Cc4cccc(C)c4)cc-3c2=O)c1,x,x,-4%,2%,31%,5%[59 µM]
Oc1cccc(N2Cc3ccccc3C2)c1,-8%,x,-25%,u,22%,17%[2.33 µM]
Clc1ccc(CSc2nnc(-c3cccnc3)n2Cc2ccco2)c(Cl)c1,35µM*,-26%,-24%,-14%,3%,35µM*
CCCCn1c(=N)n(CCCOc2ccc(F)cc2)c2ccccc21,x,x,-35%,-9%,9%,-30%[59 µM]
CC(C)(C)OC(=O)NCc1ccc(CNC(=O)c2[nH]cnc2C(=O)NCC(=O)OCc2ccccc2)cc1,10%,-4%,-4%,-8%,48%,6%
Cc1cc(/C=N/n2c(COc3ccccc3)nc3ccccc3c2=O)c(O)c([N+](=O)[O-])c1,-1%,5.6µM*,4.5µM*,13µM*,u,-21%[59 µM]
